Laboratory results: PubChem BioAssay AID1671192 (National Center for Advancing Translational Sciences (NCATS), 2021)
Inconclusive results are not listed. A number with no mark means an inactive call. Calls come from the whole dose curve; as a rule, active = well fitted curve in the direction sought with a large enough effect; inconclusive = small, poorly fitted or top-dose-only effect, or another doubt; inactive = no such curve, though single readings can be large or run the other way.
Note: 0% is about no effect.

The compounds below were run against Polyunsaturated fatty acid lipoxygenase ALOX15 (Homo sapiens) (UniProt P16050) (assay: Counterscreen qHTS for inhibitors of human arachidonate 12S-lipoxygenase (ALOX12): ALOX15 Assay). Conditions: purified ALOX15 enzyme activity; series mostly up to 110 µM; activity change, negative = inhibition: at the top concentration.
Polyunsaturated fatty acid lipoxygenase ALOX15 (Homo sapiens), sequence (P16050 whole entry, looked up): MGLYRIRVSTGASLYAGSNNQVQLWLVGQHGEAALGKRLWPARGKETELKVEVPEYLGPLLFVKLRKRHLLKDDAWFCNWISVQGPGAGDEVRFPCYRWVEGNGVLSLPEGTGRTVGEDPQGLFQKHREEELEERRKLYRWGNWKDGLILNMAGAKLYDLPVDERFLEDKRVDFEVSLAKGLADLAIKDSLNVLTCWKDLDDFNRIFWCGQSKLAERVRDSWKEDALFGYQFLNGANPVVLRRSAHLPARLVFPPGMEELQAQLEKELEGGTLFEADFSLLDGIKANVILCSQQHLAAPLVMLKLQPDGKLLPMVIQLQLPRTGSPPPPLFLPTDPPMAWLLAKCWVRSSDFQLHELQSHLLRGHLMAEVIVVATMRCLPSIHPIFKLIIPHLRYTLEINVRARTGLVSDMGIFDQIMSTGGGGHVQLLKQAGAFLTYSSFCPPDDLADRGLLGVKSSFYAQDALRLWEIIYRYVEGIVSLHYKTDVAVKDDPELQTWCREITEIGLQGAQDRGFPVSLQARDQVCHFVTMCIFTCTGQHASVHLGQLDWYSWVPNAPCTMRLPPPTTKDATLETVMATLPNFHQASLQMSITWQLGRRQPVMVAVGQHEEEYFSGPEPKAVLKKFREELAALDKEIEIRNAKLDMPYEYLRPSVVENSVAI
Summary of the method: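 Xylenol orange–ferric complex formation, read as the 573 nm to 405 nm absorbance ratio, tracks product from 50 uM arachidonic acid turned over for 30 min at RT. Enzyme is 40 nM ALOX15, pH 7.5 HEPES buffer, compound-preincubated 15 min.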
With `COc1cccc(CNc2ncnc3c2CN(C2CCCNCC2)C(=O)CN3C)c1` (stereo not drawn) the “activity change, negative = inhibition” value was -3.38%. For `O=C(O)CCCC(=O)N1Cc2ccccc2CC2(CCCCN2CCc2ccccc2)C1` (stereo not drawn), the “activity change, negative = inhibition” value was -14.5%. For `O=C1NC(=NC2CCCC2)C2(CCN(CC3CC3)C2)N1c1cccnc1` (stereo not drawn), the “activity change, negative = inhibition” value was -31.3%. In the case of `COc1ccc(OC2CN(Cc3cccc4ccccc34)C2)cc1`, the “activity change, negative = inhibition” value is reported as -16% [at 146 µM]. In the case of `Cn1ncc2c(C(=O)NCCc3ccc(Cl)cc3)cc(-c3ccc([S+](C)(=O)[O-])cc3)nc21`, the “activity change, negative = inhibition” value is reported as -20.8%. For `COc1ccc(CN2CCCC23Cc2ccccc2CNC3=O)cc1OC` (stereo not drawn), the “activity change, negative = inhibition” value was -13.2%. For `c1cc2c(cc1OC1CN(CC3CCCCC3)C1)OCO2`, the “activity change, negative = inhibition” value was -4.23% [at 146 µM]. In the case of `O=C1NCc2ccccc2CC12CCCN2Cc1ccc(OC(F)(F)F)cc1` (stereo not drawn), the “activity change, negative = inhibition” value is reported as -12.6%. `O=C1NC2(Cc3ccccc31)CN(C(=O)c1ccccc1)C2` was tested, and the “activity change, negative = inhibition” value was -8.74% [at 146 µM]. In the case of `NCc1ccc(-c2cccc(Cl)c2)cc1`, the “activity change, negative = inhibition” value is reported as 26.5% [at 146 µM]. `Fc1ccc(OC2CN(CC3CC3)C2)cc1F` was tested, and the “activity change, negative = inhibition” value was -14% [at 233 µM]. In the case of `CC(C)c1nc2c(c(-c3ccc(Cl)cc3)n1)CCN(CC1CCCCC1)CC2`, the “activity change, negative = inhibition” value is reported as -16.6%. With `CN1CC(=O)N(C2CCCNCC2)Cc2c(NCc3cccs3)ncnc21` (stereo not drawn) the “activity change, negative = inhibition” value was -19.1%. For `Cc1ccc(C(=O)N2CCC3(CC(C(C)C)=NO3)C2)cc1` (stereo not drawn), the “activity change, negative = inhibition” value was 12.7% [at 146 µM]. With `Cc1noc(C)c1C(=O)N1Cc2ccccc2CC2(CCN(CC3CCNCC3)C2)C1` (stereo not drawn) the “activity change, negative = inhibition” value was -0.0561%. For `CC(C)Cc1ccc(CN2CCC3(Cc4ccccc4CNC3=O)C2)cc1` (stereo not drawn), the “activity change, negative = inhibition” value was -25%. For `O=C(NCc1ccc(Cl)nc1)c1cn2c(n1)CN(C(=O)c1ccccc1)CC2`, the “activity change, negative = inhibition” value was -6.13%. For `CC(C)[S+](=O)([O-])N1CCN(c2ccc(Cl)nn2)C(=O)C1`, the “activity change, negative = inhibition” value was -25.2% [at 146 µM].
